Measured values published in the supplement of paper PMC9694430.

Tests used:
Assay in all cases: thermal shift delta Tm vs DMSO control; higher = stronger stabilization (binding)
Details in all cases: 12.5 µM; protein concentration 2 µM
LOC_OS04G57630-cb004 = system: LOC_OS04G57630-cb004
Method in brief: (§1)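 Heating from 25°C to 95°C at 0.05°C/s, fluorescence was recorded for 19.5 μl wells of 2 μM E. coli-expressed, purified rice kinase domain in 100 mM potassium phosphate pH 7.5, 150 mM NaCl, 10% glycerol and 5 × SYPRO Orange with compound in DMSO. Boltzmann fits gave melting temperatures for this differential scanning fluorimetry assay. The shift reported is the mean of three replicates against the DMSO-only protein.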

LOC_OS05G07850-cb002 = system: LOC_OS05G07850-cb002
Method in brief: as §1

LOC_OS05G16824-cb004 = system: LOC_OS05G16824-cb004
Method in brief: as §1

LOC_OS05G28520-cb001 = system: LOC_OS05G28520-cb001
Method in brief: as §1

LOC_OS05G30820-cb001 = system: LOC_OS05G30820-cb001
Method in brief: as §1

LOC_OS05G43570-cb004 = system: LOC_OS05G43570-cb004
Method in brief: as §1

LOC_OS06G16330-cb003 = system: LOC_OS06G16330-cb003
Method in brief: as §1

LOC_OS06G22820-cb001 = system: T1, LOC_OS06G22820-cb001
T1 sequence (whole entry): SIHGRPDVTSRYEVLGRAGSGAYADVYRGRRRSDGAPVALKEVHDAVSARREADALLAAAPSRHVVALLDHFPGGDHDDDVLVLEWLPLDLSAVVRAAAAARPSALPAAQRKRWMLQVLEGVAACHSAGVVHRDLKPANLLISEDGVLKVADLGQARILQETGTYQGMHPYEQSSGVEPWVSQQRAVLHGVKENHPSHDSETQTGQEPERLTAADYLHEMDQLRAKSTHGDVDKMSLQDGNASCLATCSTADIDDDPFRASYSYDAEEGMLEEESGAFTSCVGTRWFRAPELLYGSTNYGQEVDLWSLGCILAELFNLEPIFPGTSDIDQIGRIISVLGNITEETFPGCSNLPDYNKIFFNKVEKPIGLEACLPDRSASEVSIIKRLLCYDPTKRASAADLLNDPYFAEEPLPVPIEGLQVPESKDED
Method in brief: as §1

LOC_OS07G06570-cb004 = system: LOC_OS07G06570-cb004
Method in brief: as §1

LOC_OS07G07230-cb001 = system: LOC_OS07G07230-cb001
Method in brief: as §1
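Note: purified Escherichia coli-expressed rice kinase domain construct.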

Sequence of LOC_OS06G16330-cb003 (as listed by the source): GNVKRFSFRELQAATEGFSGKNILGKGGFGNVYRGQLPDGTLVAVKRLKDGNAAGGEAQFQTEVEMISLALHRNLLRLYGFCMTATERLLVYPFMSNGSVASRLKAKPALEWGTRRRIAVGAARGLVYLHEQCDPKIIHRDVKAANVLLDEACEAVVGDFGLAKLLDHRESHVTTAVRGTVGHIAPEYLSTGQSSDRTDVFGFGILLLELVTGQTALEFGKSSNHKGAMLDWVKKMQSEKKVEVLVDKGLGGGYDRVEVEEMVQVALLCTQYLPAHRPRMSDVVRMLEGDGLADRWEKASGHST

SMILES	thermal shift delta Tm (LOC_OS04G57630-cb004) [°C]	thermal shift delta Tm (LOC_OS05G07850-cb002) [°C]	thermal shift delta Tm (LOC_OS05G16824-cb004) [°C]	thermal shift delta Tm (LOC_OS05G28520-cb001) [°C]	thermal shift delta Tm (LOC_OS05G30820-cb001) [°C]	thermal shift delta Tm (LOC_OS05G43570-cb004) [°C]	thermal shift delta Tm (LOC_OS06G16330-cb003) [°C]	thermal shift delta Tm (LOC_OS06G22820-cb001) [°C]	thermal shift delta Tm (LOC_OS07G06570-cb004) [°C]	thermal shift delta Tm (LOC_OS07G07230-cb001) [°C]
O=c1[nH]nc(Sc2ncc([N+](=O)[O-])s2)n1-c1ccc2c(c1)OCCO2	-1.46	-1.46	-2.53	0.59	0.64	0.84	-0.58	0.5	3.84	0.07
Cc1cc(Nc2nc(N[C@@H](C)c3ccc(F)cc3)c(C#N)cc2F)n[nH]1	0.47	11.9	8.62	-0.1	1.2	0.67	8.11	-0.41	0.19	0.12
O=C1CCc2c(Oc3ccc4c(c3)[C@@H]3[C@H](O4)[C@H]3c3nc4cc(C(F)(F)F)ccc4[nH]3)ccnc2N1 [Lifirafenib (BGB-283)]	5.81	9.47	-0.92	0.64	0.42	1.09	2.37	1.16	1.23	-0.15
NC1(c2ccc(-c3nc4ccn5c(=O)[nH]nc5c4cc3-c3ccccc3)cc2)CCC1	-0.22	1.31	-1.83	0.28	0.4	0.14	0.62	0.61	0.66	0.17
Cc1ccc2nc(NCCN)c3ncc(C)n3c2c1	-0.03	0.79	-0.92	0.44	0.61	0.49	0.49	0.81	1.79	0.68
C[C@@H]1CN(CC(=O)Nc2ccc3c(c2)Cc2cccc(-c4cc(=O)cc(N5CCOCC5)o4)c2S3)C[C@H](C)O1	-0.04	0.16	-0.46	-0.13	0.31	0.21	-0.2	0.77	1.02	-0.36
Cc1c[nH]c2nc(Nc3ccc(N4CCN(C)CC4)c(F)c3)nc(-c3cccc(CC#N)c3)c12	4.89	15	12.3	3.05	0.83	1.16	17.6	-0.11	2.22	0.57
CC[C@@](C)(Nc1ccnc(-c2c[nH]c3ncccc23)n1)C(=O)NCC(F)(F)F [Decernotinib (VX-509)]	0.07	9.28	2.45	0.87	0.49	0.57	8.57	0.47	0.54	0.24
COc1ccc(-c2nc(N3CCOCC3)c3sc(CN(C)c4ncc(C(=O)NO)cn4)cc3n2)cn1	0	0.02	-1.81	0.86	0.56	0.42	-0.08	0.84	0.56	0.26
CC(C)c1cnn2c(NCc3ccccc3-n3cccn3)nc(OC3CCCNC3)nc12 (stereo not given)	0.19	0.48	1.46	0.66	0.31	0.57	0.17	1.22	0.4	-0.33
COc1cc(OC)cc(-c2cc3cnc(N)nc3nc2NC(=O)NC(C)(C)C)c1	0.07	1.66	-1.45	-0.04	0.11	0.05	-0.44	0.29	1.06	1
COc1cc2c(Nc3ccc(NC(=O)c4ccccc4)cc3)ncnc2cc1OCCCN1CCOCC1	1.89	5.62	1.9	1.02	0.36	0.4	1.97	0.94	0.77	0.42
CCOc1cc2ncc(C#N)c(Nc3ccc(F)c(Cl)c3)c2cc1NC(=O)/C=C/CN(C)C [Pelitinib (EKB-569)]	0.32	2.2	-1.87	-0.33	0.56	0.2	2.16	0.39	0.65	0.56
COc1ccc(/C=C/C(=O)C2(C(=O)/C=C/c3ccc(OC)c(OC)c3)CCCCC2)cc1OC	-0.06	0.62	-3.56	0.12	0.75	0.25	-0.37	0.49	2.62	0.7
C=CC(=O)N1CCC[C@@H](n2nc(-c3ccc(Oc4ccccc4)cc3)c3c(N)ncnc32)C1	1	6.56	1.31	-0.3	0.44	0.27	1.99	0.54	0.5	0.64
CC(C)(C)c1cc(/C=C(\C#N)C(N)=S)cc(C(C)(C)C)c1O [Tyrphostin AG 879]	-0.19	12.1	-5.25	1.25	1.1	1.09	1.66	1.38	2.77	0.65
C=CC(=O)Nc1cccc(Nc2nc(Nc3ccc(NC4CN(CCF)C4)cc3OC)ncc2C(F)(F)F)c1	0.41	6.71	1.25	0.72	0.43	0.24	-0.88	0.16	1.07	0.62
COc1cc(OC)c(C=C2C(=O)Nc3ccccc32)c(OC)c1	0.1	0.55	-0.46	0.31	0.46	-0.11	-0.29	0.44	1.13	0.96
CN1CC[C@H](c2c(O)cc(O)c3c(=O)cc(-c4ccccc4Cl)oc23)[C@H](O)C1 [Flavopiridol (Alvocidib)]	0.36	5.16	2.71	-0.27	0.85	0.07	3.19	1.43	0.96	0
Cn1cc(-c2ccc3nnc(C(F)(F)c4ccc5ncccc5c4)n3n2)cn1	0.16	1.31	0.65	0.54	0.28	0.51	1.54	0.92	1.14	-0.03
